D1 antag – antagonists of human D1 dopamine receptor; P21728; HEK293 TREx D1 cells, calcium flux, dopamine EC80; hits give low values; 360,000 tested, 3.2% active; activity change, negative = inhibition, % at 10 µM; in the data active = activity change below about -30%
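Tetracycline-induced HEK293 T-REx cells with force-coupled D1 receptor were loaded with a no-wash calcium dye. Compound was added after a 10 s baseline and read kinetically for 180 s; EC80 dopamine was then added and calcium flux followed another 180 s.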
D1 ag – agonists of human D1 dopamine receptor; P21728; HEK293 T-REx D1 cells, calcium flux, agonist mode; activation, % at 2 µM; 360,000 tested, 1% active; AID 504660; in the data active = activation above about 30%
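Inducible HEK293 T-REx D1 cells, force-coupled to calcium signalling, were plated at 4000 cells/well with tetracycline and held overnight at 30 C. After no-wash calcium dye loading, compound-evoked calcium rise over 180 s flagged agonists.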
D1 potentiator – enhances dopamine response at the human D1 receptor; P21728; potentiation, % at 10 µM; HEK293 TREx D1 cells, calcium flux, dopamine EC20 potentiation; 360,000 tested, 0.036% active; in the data active = potentiation above about 30%
D3 ag – agonists of human D3 dopamine receptor. max activation, %. 410,000 tested, 0.58% active. D3R DiscoveRx beta-arrestin cells, luminescence, 90 min. P35462; in the data active = max activation above about 30%
Target sequence (P35462 whole entry, looked up): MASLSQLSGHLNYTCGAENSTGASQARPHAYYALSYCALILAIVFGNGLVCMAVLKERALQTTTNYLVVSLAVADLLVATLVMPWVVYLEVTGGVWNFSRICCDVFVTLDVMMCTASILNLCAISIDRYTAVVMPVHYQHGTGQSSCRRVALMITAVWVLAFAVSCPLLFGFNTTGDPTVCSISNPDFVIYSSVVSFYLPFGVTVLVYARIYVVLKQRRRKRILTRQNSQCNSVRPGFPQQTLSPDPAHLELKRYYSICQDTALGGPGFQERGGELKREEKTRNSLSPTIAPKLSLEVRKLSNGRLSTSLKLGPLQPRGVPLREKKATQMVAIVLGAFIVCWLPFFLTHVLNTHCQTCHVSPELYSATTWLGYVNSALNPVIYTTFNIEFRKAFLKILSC
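Agonist-mode cell screen: cells plated at 1500/well and incubated overnight at 37 °C, then exposed to library compounds for 90 min at 37 °C. Detection reagent was added for 30–60 min at room temperature, and luminescence was read.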
DRD3 antagonist – antagonists of human D3 dopamine receptor; D3R cells, DiscoveRx beta-arrestin luminescence, antagonist mode; hits give low values; AID 652054; 360,000 tested, 2.5% active; max response, negative = inhibition, %; in the data active = max response below about -50%; inconclusive = no clear call, values can overlap the other calls
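Cells plated overnight at 1500 cells/well, then exposed to library compounds with dopamine controls for 90 minutes at 37 degrees C. DiscoveRx reagent added for 30–60 minutes at room temperature; luminescence read, quantitative HTS format.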
A number is an active result; 0 = inactive; ? = inconclusive; - = no result shown. In the library only some 6.1% were active in any assay of this set; here they are far more common.

SMILES	D1 antag	D1 ag	D1 potentiator	D3 ag	DRD3 antagonist
CC(=O)c1ccc(N2CCN(C(=S)Nc3ccc(Oc4ccccc4)cc3)CC2)cc1	-33	0	0	0	?
COc1cc(C(=O)N2CCN(c3ccc(Nc4ccccc4)nn3)CC2)cc(OC)c1OC	-	0	0	0	-
CCc1nnc(NS(=O)(=O)c2ccc(NC(=S)Nc3ccc(F)cc3)cc2)s1	0	0	0	0	0
COc1ccc(Cl)cc1NC(=O)CSc1nc2sccc2c(=O)[nH]1	0	0	0	0	0
Cc1nc(CC(=O)Nc2nc(C(C)(C)C)cs2)cs1	-38	0	0	0	0
COCCNC(=O)C1(C)CCN(Cc2csc(-c3ccc(Cl)cc3)n2)C1 (stereo unspecified)	-	-	-	0	-103
Cc1nn(-c2ccccc2)c2sc(C(=O)Nc3cccc(Br)c3)cc12	0	0	0	0	-
O=C(c1cc2sccc2n1Cc1ccccc1)N1CCCc2ccccc21	0	0	0	0	0
CC(C)OC(=O)/C(C#N)=C/c1cn(C)c2ccccc12	-39	0	0	0	0
Nc1c(C(=O)Nc2ccccc2)sc2nc3c(c(-c4ccco4)c12)CCC3	0	0	0	0	-60
CCN(CCO)Cc1csc2ccc(Cl)cc12	0	0	0	0	0
CCOC(=O)c1c(C)oc2ncnc(Nc3cc(C)cc(C)c3)c12	0	0	0	0	-
O=C(COC(=O)/C=C/c1cc(Br)ccc1F)Nc1ccc2[nH]c(=O)[nH]c2c1	0	0	0	88	0
CCN(CC)S(=O)(=O)c1cccc(-c2n[nH]c(=S)n2/N=C/c2ccc(OC)cc2)c1	0	0	0	0	0
CCc1c(C)sc(NC(=O)c2cc(C3CC3)on2)c1C#N	-37	0	0	0	0
O=C(CNC(=O)C1CCCC1)OC(C(=O)Nc1cc(C(F)(F)F)ccc1Cl)c1ccccc1 (stereo unspecified)	0	0	0	-	-
Cc1ccc(NC(=O)COc2ncnc3sccc23)cc1S(=O)(=O)N(C)C	0	0	0	0	0
O=C1CCCC2=C1C(c1ccc(Br)cc1)c1c([nH]c(=S)[nH]c1=O)N2 (stereo unspecified)	0	0	0	0	-80
COc1ccc(NC(=S)NC(NC(=O)c2cccc(C)c2)C(Cl)(Cl)Cl)c([N+](=O)[O-])c1 (stereo unspecified)	0	0	0	0	-82
COC(=O)c1ccc2c(c1)N(Cc1cc(C)ccc1C)C(=O)c1ccccc1S2=O (stereo unspecified)	0	0	0	-	-
N#CC(C#N)=C1C=CC=CN1/C(=C\c1ccccc1Cl)C(=O)c1ccccc1	-50.5	0	0	0	-103.8
CC(=O)NCCNC(=O)C1Cc2c(-c3cccc(NC(C)=O)c3)ccnc2O1 (stereo unspecified)	-	-	-	0	0
Cc1ccc(NC(=O)Cn2c(=O)n(CCC(=O)N3CCc4ccccc4C3)c(=O)c3ccccc32)c(C)c1	0	0	0	0	-
CCOc1ccc(/C=C/c2nc(C#N)c(NC3CCCCC3)o2)cc1	-37.8	0	0	0	-
CCCOc1ccc(-c2nonc2NC(=O)c2ccco2)cc1OCCC	0	0	0	0	-
SMILES	D1 antag	D1 ag	D1 potentiator	D3 ag	DRD3 antagonist
CC(=O)NC(=S)Nc1ccc(S(=O)(=O)N(C)Cc2ccccc2)cc1	-31	0	0	0	0
CC1CCCCN1C(=O)CSc1n[nH]c(-c2ccccc2Cl)n1 (stereo unspecified)	0	0	0	0	-
CCOc1ccccc1NC(=O)Cn1c(=O)oc2cc(S(=O)(=O)NCc3ccccc3)ccc21	-39	0	0	0	-
Cc1ccc(-c2cn3cccnc3n2)cc1	0	0	0	0	0
COc1cc(NC(=O)COc2ccc(Cl)cc2)ccc1-c1cc2ccccc2oc1=O	-41.2	0	0	0	0
O=[N+]([O-])c1ccc(C(O)CN2CCOCC2)cc1 (stereo unspecified)	0	0	0	0	0
COc1ccc(S(=O)(=O)N(CC(=O)NCCSc2ccccc2)c2ccc(C)cc2)cc1	0	32	0	0	-
O=C1c2ccccc2C(=O)N1CCCc1cn(C[C@H]2CC[C@@H]([C@@H]3CC[C@H](Cn4cc(CCCN5C(=O)c6ccccc6C5=O)nn4)O3)O2)nn1	0	0	0	0	0
CC(C)C[C@H]1CNC(=O)C(=O)N1CC1CCN(CCc2ccccc2)CC1	-	-	-	0	-76
C#CCN(C#N)c1nc(NCC)nc(NC(C)C)n1	0	0	0	0	0
Cc1nn(-c2ccccc2)c(NC(=O)c2cccs2)c(-c2ccccc2Cl)c1=O	0	0	0	0	-59.2
COc1ccc(CN2CCC(C(=O)c3cccc(Cl)c3)CC2)cc1	0	0	0	0	0
